# Reference: PubChem BioAssay (Tox21)
# “And” between values parts separate entries of the source, which are not always exact repeats. Equal entries are not always repeated. Values without a mark were called inactive. Records with an inconclusive call do not appear. Where a call stands in place of a potency, no number is given. The source made the active and inactive calls. Unless noted, calls come from the whole dose curve; as a rule, active = well fitted curve in the direction sought with a large enough effect in the repeat runs; inconclusive = weak or mixed curves; inactive = no such curve, though single readings can be large; an effect the other way counts as inactive or inconclusive.
# Legend:
# [1] = qHTS assay to identify small molecule agonists of the estrogen receptor alpha (ER-alpha) signaling pathway in the presence of an antagonist - cell viability counter screen (AID 1259386); settings: VM7Luc4E2 viability, CellTiter-Fluor fluorescence, 22 h; series mostly up to 92.4 µM;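 note: cells exposed to compounds for 22 h at 37 °C before the viability read; nearly all actives have a fitted effect of over 30% in size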; note: potency is the fitted concentration of half-maximal effect
# How it was run: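 Read-out: CellTiter-Fluor fluorescence after 1hr reagent incubation, measured in the same wells as the luciferase readout. VM7Luc4E2 cells were exposed to 15 compound concentrations with 10.0nM ICI-182,780 for 22hr at 37C.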
# [2] = molecular target: Progesterone receptor (Homo sapiens) (UniProt P06401); test: qHTS assay to identify small molecule agonists of the progesterone receptor (PR) signaling pathway (AID 1346784; calls by dose curve; note: nearly all actives have a fitted effect of over 30% in size); settings: PR-UAS-bla HEK293T, beta-lactamase FRET ratio, 16 h; series mostly up to 92.4 µM
# How it was run: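 HEK 293T PR-UAS-bla reporter cells, 2% charcoal-stripped FBS; 6 hr settle at 37C/5% CO2, compound (DMSO) 16 hr, LiveBLAzer B/G FRET substrate 2 hr RT, fluorescence intensity read.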
# [3] = molecular target: Progesterone receptor (Homo sapiens) (UniProt P06401); test: qHTS assay to identify small molecule antagonists of the progesterone receptor (PR) signaling pathway (AID 1346795; active = well fitted inhibition curve with a large enough effect in the signal ratio in the repeat runs, not every such curve was filed as active; the % refers to the signal ratio); settings: PR-UAS-bla HEK293T, beta-lactamase FRET ratio, 16 h; series mostly up to 92.4 µM
# How it was run: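 Beta-lactamase reporter, HEK293T PR-UAS-bla line; 2% charcoal-stripped FBS; 6 hr pre-incubation, 37C/5% CO2. Compound + R5020 1 nM final, 16 hr. LiveBLAzer B/G FRET substrate, 2 hr RT; fluorescence intensity read.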
# [4] = qHTS assay to identify small molecule agonists of the progesterone receptor (PR) signaling pathway - cell viability counter screen (AID 1346799; calls by dose curve; note: nearly all actives have a fitted effect of over 45% in size); settings: PR-UAS-bla HEK293T viability, CellTiter-Glo luminescence, 16 h; series mostly up to 92.4 µM
# How it was run: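 HEK293T PR-UAS-bla, 3,000 cells/well, 2% charcoal-stripped FBS; 6 h settle, compound 16 h at 37C/5% CO2; LiveBLAzer 2 h RT, then CellTiter-Glo 30 min RT, luminescence read.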
# [5] = qHTS assay to identify small molecule antagonists of the TGF-beta/Smad signaling pathway - cell viability counter screen (AID 1346824); settings: SBE-bla HEK293T viability, CellTiter-Glo luminescence; series mostly up to 76.8 µM; note: nearly all actives have a fitted effect of over 50% in size
# How it was run: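 Cytotoxicity counter-screen run in the same wells as the beta-lactamase Smad reporter read: CellTiter-Glo luminescence after 30 min at room temperature. HEK 293T SBE-bla cells had 5 hr compound exposure at 37 C with TGF-beta1 (0.25 ng/mL stock).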
# [6] = qHTS assay to identify small molecule agonists of the TGF-beta/Smad signaling pathway - cell viability counter screen (AID 1346829); settings: SBE-bla HEK293T viability, CellTiter-Glo luminescence, 5 h; series mostly up to 76.8 µM; note: top concentration of the series differs between compounds; nearly all actives have a fitted effect of over 45% in size
# How it was run: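 Cytotoxicity counter screen: CellTiter-Glo luminescence (30 min, room temperature) measured in the SBE-bla HEK 293T reporter wells after 5 hr compound treatment at 37 C and the 2 hr substrate step.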
# [7] = qHTS assay to identify small molecule agonists of the TGF-beta/Smad signaling pathway (AID 1346859; active = well fitted activation curve with a large enough effect in the signal ratio in the repeat runs, not every such curve was filed as active; the % refers to the signal ratio); settings: SBE-bla HEK293T, TGF-beta/Smad beta-lactamase reporter, 5 h; series mostly up to 76.8 µM
# How it was run: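 Read-out: fluorescence at 460 and 530 nm (405 nm excitation) after a 2 hr room-temperature incubation with beta-lactamase FRET substrate. SBE-bla HEK 293T cells had been treated with test compounds for 5 hr at 37 C.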
# [8] = molecular target: Thyrotropin-releasing hormone receptor (Homo sapiens) (UniProt P34981); test: qHTS assay to identify small molecule antagonists of the thyrotropin-releasing hormone receptor (TRHR) signaling pathway (AID 1346877; active = well fitted inhibition curve with a large enough effect in the repeat runs, not every such curve was filed as active); settings: TRHR-HEK293, TRH-induced calcium fluorescence, antagonist mode; series mostly up to 51.3 µM
# How it was run: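 HEK293/TRHR cells, 18 h, 37 °C; Ca2+ dye 2 h; cpd 5 min RT; TRH 1 nM final; fluorescence read 3 min, 1 s intervals; 15 concs, triplicate.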
# [9] = molecular target: Thyrotropin-releasing hormone receptor (Homo sapiens) (UniProt P34981); test: qHTS assay to identify small molecule agonists of the thyrotropin-releasing hormone receptor (TRHR) signaling pathway (AID 1346891; calls by dose curve;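 note: HEK293 cells expressing TRHR with calcium dye readout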); settings: TRHR-HEK293 calcium fluorescence, agonist mode; series mostly up to 57.6 µM
# How it was run: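 HEK293/TRHR cells, 1500 per well, 18 h 37 °C; Ca dye 2 h 37 °C; pin-tool compound addition (agonist mode); kinetic fluorescence 3 min, 1 s reads; 15 concentrations, triplicate.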
# [10] = Human pregnane X receptor (PXR) small molecule agonists, qHTS cell viability counter screen (AID 1346977); settings: PXR-Luc HepG2 viability, CellTiter-Fluor, 24 h; series mostly up to 92.4 µM; note: nearly all actives have a fitted effect of over 50% in size; note: potency is the fitted concentration of half-maximal effect
# How it was run: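 Fluorescence read-out (CellTiter-Fluor) of viability in PXR-Luc HepG2 cells, multiplexed with the luciferase agonist read. Compounds in DMSO added after 5hr plating; 24hr total exposure at 37C, 5% CO2.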
# [11] = Caspase-3/7 induction in HepG2 cells by small molecules, qHTS assay (AID 1346978); settings: HepG2 caspase-3/7 activation, Caspase-Glo luminescence, 17 h; series mostly up to 92.4 µM; note: nearly all actives have a fitted effect of over 15% in size
# How it was run: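 Caspase-3/7 induction was measured by Caspase-Glo 3/7 luminescence (30 min, room temperature) after a 17 hr compound exposure of wild-type HepG2 cells seeded at 2,000 per well and pre-incubated 5 hr.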
# [12] = Caspase-3/7 induction in CHO-K1 cells by small molecules, qHTS cell viability counter screen (AID 1346979); settings: CellTiter-Fluor fluorescence, 17 h; series mostly up to 92.4 µM; note: nearly all actives have a fitted effect of over 35% in size; note: potency is the fitted concentration of half-maximal effect
# How it was run: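 CHO-K1 wt, 1,500 cells/well; 5hr pre-incubation 37C/5% CO2; compound pin transfer (DMSO); 16hr exposure; CellTiter-Fluor added, 1hr, fluorescence read.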
# [13] = Caspase-3/7 induction in HepG2 cells by small molecules, qHTS cell viability counter screen (AID 1346981); settings: CellTiter-Fluor fluorescence, 17 h; series mostly up to 92.4 µM; note: nearly all actives have a fitted effect of over 30% in size; note: potency is the fitted concentration of half-maximal effect
# How it was run: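 Fluorescence read-out of live-cell protease activity (CellTiter-Fluor) after 1 hr with reagent. This was measured in the same wells as the caspase-3/7 luminescence, on HepG2 cells exposed to DMSO-dissolved compounds for 16 hr at 37 C.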
# [14] = molecular target: Nuclear receptor subfamily 1 group I member 2 (Homo sapiens) (UniProt O75469); test: Human pregnane X receptor (PXR) small molecule agonists, qHTS assay (AID 1346982); settings: PXR-Luc HepG2, CYP3A4 luciferase reporter, 24 h; series mostly up to 92.4 µM; note: nearly all actives have a fitted effect of over 35% in size
# How it was run: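 HepG2 PXR-Luc reporter line, 5% charcoal-stripped FBS; 5 hr pre-incubation, compound (DMSO) 24 hr at 37 C/5% CO2; ONE-Glo 30 min RT; luminescence read-out.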
# [15] = molecular target: Cytochrome P450 2D6 (Homo sapiens) (UniProt P10635); test: Cytochrome P450 Family 2 Subfamily D Member 6 (CYP2D6) small molecule antagonists: luciferase reporter qHTS assay (AID 1671196); settings: P450-Glo CYP2D6 enzyme assay, luciferin luminescence, 1 h; series mostly up to 115 µM; note: nearly all actives have a fitted effect of over 50% in size
# How it was run: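 Luminogenic proluciferin substrate, CYP2D6 enzyme; 10 min RT preincubation with compound, NADPH regeneration system added, 1 h RT. Stop/detection reagent, 20 min RT, luminescence read (RLU). Signal proportional to CYP activity.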
# [16] = Caspase-3/7 induction in CHO-K1 cells by small molecules, qHTS assay (AID 1346980); settings: CHO-K1 caspase-3/7 induction, Caspase-Glo luminescence, 17 h; series mostly up to 92.4 µM; note: nearly all actives have a fitted effect of over 15% in size
# How it was run: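 Luminescent Caspase-Glo 3/7 read (30min, room temperature) quantified apoptosis induction. Cells were wild-type CHO-K1, treated with compound for 17hr at 37 C and 5% CO2.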
# [17] = molecular target: Nuclear receptor subfamily 1 group I member 2 (Rattus norvegicus) (UniProt Q9R1A7); test: Rat pregnane X receptor (rPXR) activation by small molecules, qHTS assay (AID 1346983); settings: rPXR luciferase reporter cells, One-Glo luminescence, 24 h; hits give high values; note: nearly all actives have a fitted effect of over 20% in size
# How it was run: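 Luminescent readout (One-Glo luciferase, 30 min room temperature) followed 24 hr compound treatment at 37 C of rPXR cells plated 2,000 per well and preincubated 5hr; qHTS format with compounds delivered in DMSO.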
# [18] = molecular target: Nuclear receptor subfamily 1 group I member 2 (Homo sapiens) (UniProt O75469); test: Human pregnane X receptor (PXR) activation by small molecules, qHTS assay (AID 1346985); settings: DPX-2 HepG2 CYP3A4-luciferase, 24 h; series mostly up to 38.3 µM; note: potency is the fitted concentration of half-maximal effect; nearly all actives have a fitted effect of over 40% in size
# How it was run: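 DPX-2 cells (HepG2 co-transfected with a PXR response element and a CYP3A4-promoter luciferase construct) were seeded at 2,000 per well, rested 5 hr at 37C, then exposed to DMSO-dissolved compounds for 24 hr. Activation was read as luciferase luminescence.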
# [19] = molecular target: Cytochrome P450 2C19 (Homo sapiens) (UniProt P33261); test: Cytochrome P450 Family 2 Subfamily C Member 19 (CYP2C19) small molecule antagonists: luciferase reporter qHTS assay (AID 1671197); settings: P450-Glo CYP2C19 enzyme, luciferin luminescence, 1 h; series mostly up to 115 µM; note: nearly all actives have a fitted effect of over 65% in size
# How it was run: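 Luminescent readout of CYP2C19 activity: luciferin product detected 20 min after adding detection reagent. Before that, compound and enzyme-substrate mix preincubated 10 min at room temperature; NADPH-regenerating system started a 1 h, 37C reaction. Ketoconazole as positive control.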
# [20] = qHTS assay to identify small molecule antagonists of the progesterone receptor (PR) signaling pathway - cell viability counter screen (AID 1346798); settings: PR-UAS-bla HEK293T viability, CellTiter-Glo luminescence, 16 h; series mostly up to 92.4 µM; note: nearly all actives have a fitted effect of over 50% in size
# How it was run: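 Luminescence readout (CellTiter-Glo, 30 min, RT) of viability in PR-UAS-bla HEK293T cells exposed to compound and R5020 agonist for 16 hr at 37C, 5% CO2; run in the same wells as the beta-lactamase reporter read.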
# Cytochrome P450 2C19 (Homo sapiens), sequence (P33261 whole entry, looked up): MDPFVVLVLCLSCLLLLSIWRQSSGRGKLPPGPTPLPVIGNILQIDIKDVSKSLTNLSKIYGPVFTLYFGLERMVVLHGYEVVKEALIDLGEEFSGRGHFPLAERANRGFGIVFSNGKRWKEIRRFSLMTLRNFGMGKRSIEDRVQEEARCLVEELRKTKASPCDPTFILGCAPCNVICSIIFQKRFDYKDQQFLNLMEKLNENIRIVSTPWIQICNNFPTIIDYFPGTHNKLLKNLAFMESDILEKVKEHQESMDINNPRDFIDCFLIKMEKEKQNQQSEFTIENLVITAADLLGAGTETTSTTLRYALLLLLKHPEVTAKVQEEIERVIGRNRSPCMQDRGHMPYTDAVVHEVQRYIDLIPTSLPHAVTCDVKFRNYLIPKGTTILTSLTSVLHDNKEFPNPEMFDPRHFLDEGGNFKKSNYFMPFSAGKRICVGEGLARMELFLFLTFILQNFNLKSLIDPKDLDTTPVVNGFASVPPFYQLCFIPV
# Nuclear receptor subfamily 1 group I member 2 (Homo sapiens), sequence (O75469 whole entry, looked up): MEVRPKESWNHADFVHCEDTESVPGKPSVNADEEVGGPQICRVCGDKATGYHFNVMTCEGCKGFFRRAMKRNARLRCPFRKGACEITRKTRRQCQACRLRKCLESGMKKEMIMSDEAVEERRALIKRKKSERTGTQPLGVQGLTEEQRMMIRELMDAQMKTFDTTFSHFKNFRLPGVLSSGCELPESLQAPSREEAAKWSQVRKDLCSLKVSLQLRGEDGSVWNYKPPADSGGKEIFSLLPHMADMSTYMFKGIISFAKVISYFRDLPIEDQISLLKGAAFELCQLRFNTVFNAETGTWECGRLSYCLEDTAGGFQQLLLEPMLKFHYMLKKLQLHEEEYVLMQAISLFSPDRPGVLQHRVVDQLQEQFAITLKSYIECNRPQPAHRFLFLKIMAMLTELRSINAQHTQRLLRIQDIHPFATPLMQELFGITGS
# Thyrotropin-releasing hormone receptor (Homo sapiens), sequence (P34981 whole entry, looked up): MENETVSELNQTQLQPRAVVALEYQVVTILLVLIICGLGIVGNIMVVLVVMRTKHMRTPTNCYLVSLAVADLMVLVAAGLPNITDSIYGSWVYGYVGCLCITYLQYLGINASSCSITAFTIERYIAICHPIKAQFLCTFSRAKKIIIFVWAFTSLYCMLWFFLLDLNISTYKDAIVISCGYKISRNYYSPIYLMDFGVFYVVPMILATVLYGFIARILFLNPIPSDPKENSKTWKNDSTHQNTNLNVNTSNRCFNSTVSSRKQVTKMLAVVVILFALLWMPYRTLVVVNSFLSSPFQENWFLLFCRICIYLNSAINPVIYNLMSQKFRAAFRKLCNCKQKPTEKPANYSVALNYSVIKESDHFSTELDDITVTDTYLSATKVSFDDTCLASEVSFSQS
# Cytochrome P450 2D6 (Homo sapiens), sequence (P10635 whole entry, looked up): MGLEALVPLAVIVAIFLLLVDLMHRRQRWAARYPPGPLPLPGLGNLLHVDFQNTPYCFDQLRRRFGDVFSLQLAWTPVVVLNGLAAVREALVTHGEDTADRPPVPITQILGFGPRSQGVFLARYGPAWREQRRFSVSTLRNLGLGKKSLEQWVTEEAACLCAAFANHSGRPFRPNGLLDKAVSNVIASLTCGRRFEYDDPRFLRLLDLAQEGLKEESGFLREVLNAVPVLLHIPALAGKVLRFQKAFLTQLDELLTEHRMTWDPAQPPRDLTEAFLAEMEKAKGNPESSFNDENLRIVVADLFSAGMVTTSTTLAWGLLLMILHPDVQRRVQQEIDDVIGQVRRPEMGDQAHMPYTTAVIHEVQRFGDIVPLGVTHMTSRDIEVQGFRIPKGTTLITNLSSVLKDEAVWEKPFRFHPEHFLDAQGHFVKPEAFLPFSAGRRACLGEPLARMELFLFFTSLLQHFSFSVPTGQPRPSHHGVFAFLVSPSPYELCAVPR
# Progesterone receptor (Homo sapiens), sequence (P06401 whole entry, looked up): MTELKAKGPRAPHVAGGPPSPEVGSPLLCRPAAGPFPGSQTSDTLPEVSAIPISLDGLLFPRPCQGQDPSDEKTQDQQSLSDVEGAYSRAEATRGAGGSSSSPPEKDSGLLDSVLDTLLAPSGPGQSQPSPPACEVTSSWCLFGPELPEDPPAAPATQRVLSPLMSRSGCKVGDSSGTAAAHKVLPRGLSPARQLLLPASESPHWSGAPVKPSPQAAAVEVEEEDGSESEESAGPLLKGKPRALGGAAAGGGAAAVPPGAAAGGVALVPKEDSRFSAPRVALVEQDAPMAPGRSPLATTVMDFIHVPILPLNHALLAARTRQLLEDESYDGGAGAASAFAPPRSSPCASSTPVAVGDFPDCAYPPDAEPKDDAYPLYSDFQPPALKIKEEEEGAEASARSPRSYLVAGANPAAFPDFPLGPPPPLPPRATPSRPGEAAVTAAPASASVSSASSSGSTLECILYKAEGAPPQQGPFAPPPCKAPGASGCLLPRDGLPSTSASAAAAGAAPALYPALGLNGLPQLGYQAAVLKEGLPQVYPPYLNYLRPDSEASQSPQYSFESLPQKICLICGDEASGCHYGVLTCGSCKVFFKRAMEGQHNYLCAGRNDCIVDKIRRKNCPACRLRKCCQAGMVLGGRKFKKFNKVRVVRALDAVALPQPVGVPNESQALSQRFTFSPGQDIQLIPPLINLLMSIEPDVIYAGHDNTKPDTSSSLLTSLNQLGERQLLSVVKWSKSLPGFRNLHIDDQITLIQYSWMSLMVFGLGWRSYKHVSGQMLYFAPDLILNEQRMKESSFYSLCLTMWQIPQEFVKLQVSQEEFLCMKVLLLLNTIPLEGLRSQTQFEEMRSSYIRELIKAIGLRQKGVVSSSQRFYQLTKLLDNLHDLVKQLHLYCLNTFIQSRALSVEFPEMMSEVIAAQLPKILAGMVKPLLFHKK
# Nuclear receptor subfamily 1 group I member 2 (Rattus norvegicus), sequence (Q9R1A7 whole entry, looked up): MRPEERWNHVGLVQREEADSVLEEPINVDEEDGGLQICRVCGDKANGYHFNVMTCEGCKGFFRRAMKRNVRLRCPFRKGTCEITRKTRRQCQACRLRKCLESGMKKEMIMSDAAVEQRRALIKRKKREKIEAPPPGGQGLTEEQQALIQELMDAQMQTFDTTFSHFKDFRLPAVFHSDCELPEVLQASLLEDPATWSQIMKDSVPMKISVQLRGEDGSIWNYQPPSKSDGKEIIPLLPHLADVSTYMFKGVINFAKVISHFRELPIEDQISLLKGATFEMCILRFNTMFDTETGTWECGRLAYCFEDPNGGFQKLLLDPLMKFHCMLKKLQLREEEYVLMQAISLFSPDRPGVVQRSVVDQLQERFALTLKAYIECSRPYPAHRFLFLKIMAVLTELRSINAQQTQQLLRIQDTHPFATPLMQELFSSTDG
Compound,Potency [1],Potency [2],Potency [3],Potency [4],Potency [5],Potency [6],outcome [7],Potency [8],Potency [9],Potency [10],Potency [11],Potency [12],Potency [13],Potency [14],Potency [15],Potency [16],max activation [17],Potency [18],Potency [19],Potency [20]
O=C(Cl)c1cccc(C(=O)Cl)c1,inactive,inactive,inactive,inactive,inactive,inactive,inactive,inactive,inactive,inactive,inactive,inactive,inactive,inactive,inactive,–,–,–,–,–
COC(c1ccccc1)(c1ccccc1)[C@H](Oc1nc(C)cc(C)n1)C(=O)O,inactive,inactive,inactive,inactive,inactive,inactive,inactive,–,–,inactive,inactive,inactive,inactive,inactive,inactive,inactive,-2.41%,10 µM (active),inactive,–
CN(C)c1ccc2nc3ccc(=[N+](C)C)cc-3sc2c1,33 µM (active) and 27.3 µM (active) and 15 µM (active),inactive,–,inactive,inactive,inactive,–,inactive,inactive,1.86 µM (active) and 9.69 µM (active) and 10.6 µM (active),–,5.87 µM (active) and 24.3 µM (active) and 5.96 µM (active),10.4 µM (active) and 27.3 µM (active) and 23.7 µM (active),inactive,–,inactive,-8.38%,3.16 µM (active),–,inactive
Cc1scc2c1N(C(=O)CN1CCN(C)CC1)c1ccccc1NC2=O,inactive,inactive,inactive,inactive,inactive,inactive,inactive,inactive,inactive,inactive,inactive,inactive,inactive,inactive,inactive,inactive,–,–,inactive,–
C#CC(C)(CC)OC(=O)c1ccccc1C(=O)O (stereo not drawn),inactive,inactive,inactive,inactive,inactive,inactive,inactive,–,–,inactive,inactive,inactive,inactive,inactive,inactive,–,–,–,inactive,–
O=C(O)Cn1cnnn1,inactive,inactive,inactive,–,inactive,inactive,–,inactive,inactive,inactive,inactive,inactive,inactive,inactive,inactive,inactive,–,–,–,inactive
